The structures appear in SMILES notation. The campaign covered roughly 2,300 compounds. About 330 (14%) showed activity.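 Rule for the calls: active = median modified Z-score above 1.96; inactive = 1.96 or below.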 Not all results are given here.

The record followed here is the supplement of paper PMC10498489.

The assay relates to HepG2 Srxn1-GFP reporter cells (+30 nM CDDO-Me). Kind of assay: Srxn1-GFP intensity median modified Z-score relative to plate median; higher = stronger NRF2 / oxidative stress reporter activation, active = hit call of the paper. To be noted: 10 µM; exposure time: 24h. Put shortly: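 In 96-well plates holding 20,000 HepG2 Srxn1-GFP BAC reporter cells per well, compound at 10 μM and an NRF2 activator at 30 nM were added together for 24 h, with DMSO at ≤0.1%, across three replicate plates. After fixation in formaldehyde and Hoechst staining, confocal images were analysed cell by cell for cytoplasmic GFP, and images containing under 100 cells were excluded. Values are replicate medians of the per-plate modified Z-score of GFP intensity, scaled by 1.4826 × median absolute deviation.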
Consider `CC(C)(CNC(=O)c1cccc(S(=O)(=O)N2CCNC(=O)C2)c1)N1CCOCC1`, for which the “Srxn1-GFP intensity median modified Z-score” value is 0.976 (inactive).
Under `O=C(Nc1ccccc1Cl)C1=NN(C2CCS(=O)(=O)C2)C(=O)CC1` (stereo not drawn) stands 1.26 (inactive); under `COc1cc(OC)c2c(OC)c(-c3ccc4c(c3)OCO4)c(=O)oc2c1` [euspeclibcmpd2227], 2.22 (active); under `COC(=O)C1OC(=O)C2OC23[C@@]1(C)CCC1[C@]2(C)C(C[C@@H](O)[C@]13C)C(C)(C)[C@H](OC(C)=O)C[C@@H]2OC(C)=O` (stereo partly drawn) [euspeclibcmpd2102], -0.135 (inactive).
Under `CCC(C)C(=O)O[C@H]1C[C@H](O)C=C2C=C[C@H](C)[C@H](CC[C@@H](O)C[C@@H](O)CC(=O)O)C21` (stereo partly drawn) [euspeclibcmpd2392] stands -0.0232 (inactive); under `CC(C)(O)CC[C@@H](O)[C@](C)(O)[C@@H]1CC[C@@]2(O)C3=C(CC[C@]12C)[C@@]1(C)C[C@H](O)[C@H](O)CC1C(=O)C3` (stereo partly drawn) [euspeclibcmpd1686], 0.91 (inactive); under `C#C[C@]1(OC(C)=O)CCC2C3CCC4=C[C@@H](OC(C)=O)CCC4C3CC[C@@]21C` (stereo partly drawn) [euspeclibcmpd896], 2.28 (active).
Turning to `CC(=O)OCC[C@H](C)CCC=C(C)C` [euspeclibcmpd1610], the “Srxn1-GFP intensity median modified Z-score” value is 1.13 (inactive).
Under `NN=c1[nH]ncc2ccccc12` [euspeclibcmpd806] stands -0.328 (inactive); under `O=C1CC(c2ccccc2)Oc2ccccc21` (stereo not drawn) [euspeclibcmpd1376], 3.07 (active); under `COc1cc2[nH]c(N3CCN(C(=O)c4ccco4)CC3)nc(=N)c2cc1OC` [euspeclibcmpd1302], -0.393 (inactive).
Under `C1CCN2C[C@@H]3C[C@H](CN4CCCC[C@@H]34)[C@H]2C1` [euspeclibcmpd2370] stands -0.181 (inactive).
Consider `O=c1cc(-c2cc(O)c(O)c(O)c2)oc2cc(O)cc(O)c12` [euspeclibcmpd1548], for which the “Srxn1-GFP intensity median modified Z-score” value is -0.459 (inactive).
Under `CCS(=O)(=O)CCn1c([N+](=O)[O-])cnc1C` [euspeclibcmpd439] stands 0.00367 (inactive); under `O=c1oc2ccccc2cc1O` [euspeclibcmpd2250], -0.381 (inactive); under `Cc1csc(/C(C#N)=C\C=C\c2ccccc2[N+](=O)[O-])n1`, 35.4 (active).
Take `OC[C@H]1O[C@H](O[C@H]2[C@H](O)[C@@H](O)[C@H](O)O[C@@H]2CO)[C@H](O)[C@@H](O)[C@@H]1O` [euspeclibcmpd2088]: the “Srxn1-GFP intensity median modified Z-score” value was -0.629 (inactive).
In the case of `O=C(Oc1ccccc1C(=O)O)c1ccccc1O` [euspeclibcmpd2], the “Srxn1-GFP intensity median modified Z-score” value is -0.023 (inactive).
Under `COc1cc2occ(-c3ccc(OC)c(OC)c3OC)c(=O)c2cc1OC` [euspeclibcmpd2240] stands 0.129 (inactive); under `C=C1CC[C@H](O)C/C1=C/C=C1\CCC[C@]2(C)C([C@H](C)/C=C/[C@H](C)C(C)C)CC[C@@H]12` (stereo partly drawn) [euspeclibcmpd112], 2.55 (active).
Under `CC(=O)NC(CC(=O)NC(CCC(=O)O)C(=O)O)C(=O)O` (stereo not drawn) [euspeclibcmpd1295] stands -0.164 (inactive); under `CC(C)CCCC(C)C1CCC2C3CC(=O)C4C[C@@H](O)CC[C@]4(C)C3CC[C@]12C` (stereo partly drawn) [euspeclibcmpd2198], -0.502 (inactive); under `CC(C)Cn1c(=O)n(C)c(=O)c2nc[nH]c21` [euspeclibcmpd1808], 11.6 (active).
`CC(C)Cn1c(=O)n(C)c(=O)c2nc[nH]c21` [euspeclibcmpd2061]: the “Srxn1-GFP intensity median modified Z-score” value was 0.0284 (inactive).
Under `O=C(O)CCNC(=O)c1ccc(N=Nc2ccc(O)c(C(=O)O)c2)cc1` [euspeclibcmpd2245] stands -0.361 (inactive); under `NC(C=O)C(O)NNCc1ccc(O)c(O)c1O` (stereo not drawn) [euspeclibcmpd32], -0.0581 (inactive).
Regarding `Cn1nnnc1SC=C1CSC2C(NC(=O)C(OC=O)c3ccccc3)C(=O)N2C1C(=O)O` (stereo not drawn) [euspeclibcmpd2340], the “Srxn1-GFP intensity median modified Z-score” value is 0.482 (inactive).
Under `CC(COc1ccccc1)N(CCCl)Cc1ccccc1` (stereo not drawn) [euspeclibcmpd203] stands 3.84 (active); under `COCCn1c(SCC(=O)N(C)Cc2ccc(Cl)s2)nc2cc(Cl)ccc21`, 0.575 (inactive); under `CN1CCC(=C2c3ccccc3CCc3sccc32)CC1` [euspeclibcmpd488], 0.0303 (inactive).
Under `Cc1[nH]c(C)c(Cl)c(=O)c1Cl` [euspeclibcmpd744] stands 6.67 (active); under `CC1=C(/C=C/C(C)=C/C=C/C(C)=C/C=C/C=C(C)/C=C/C=C(C)/C=C/C2=C(C)CCCC2(C)C)C(C)(C)CCC1` [euspeclibcmpd256], 1.65 (inactive).
Under `O=C(Cc1c[nH]c2ccccc12)NCCc1c[nH]c2ccccc12` stands 1.76 (inactive).
Consider `CC(=O)OCC(=O)[C@@]1(O)CCC2C3CC=C4CC(=O)C=C[C@]4(C)[C@@]3(F)[C@@H](O)C[C@@]21C` (stereo partly drawn) [euspeclibcmpd2402], for which the “Srxn1-GFP intensity median modified Z-score” value is -0.201 (inactive).
Under `CC(=O)N=c1[nH]nc(S(N)(=O)=O)s1` [euspeclibcmpd48] stands 0.382 (inactive).
Regarding `CN1CCC(=C2c3ccccc3Sc3ccccc32)CC1` [euspeclibcmpd1250], the “Srxn1-GFP intensity median modified Z-score” value is 0.25 (inactive).
With `C[C@]12C=CC(=O)CC1=CCC1C2[C@@H](O)C[C@@]2(C)C1CC[C@]2(O)C(=O)CO` (stereo partly drawn) [euspeclibcmpd241], the “Srxn1-GFP intensity median modified Z-score” value is -0.692 (inactive).
Under `C=C[C@](C)(O)CC[C@@H]1[C@@]2(C)CCCC(C)(C)[C@@H]2CC[C@]1(C)O` [euspeclibcmpd2213] stands 2.3 (active); under `CC1(C)C2CC[C@@]3(C)C4=C(CC(=O)C3[C@@]2(C)CC[C@@H]1O[C@@H]1OC(C(=O)O)[C@@H](O[C@@H]2OC(C(=O)O)[C@@H](O)[C@H](O)[C@H]2O)[C@H](O)[C@H]1O)C1C[C@@](C)(C(=O)O)CC[C@]1(C)CC4` (stereo partly drawn) [euspeclibcmpd1807], -0.547 (inactive).
Under `C[C@H]1[C@H](OC(=O)CCC(=O)O)O[C@@H]2O[C@]3(C)CC[C@H]4[C@H](C)CC[C@@H]1[C@@]24OO3` [euspeclibcmpd985] stands 11 (active).
Under `CC1(C)CC[C@]2(C)CC[C@]3(C)C(=CCC4[C@@]5(C)CC[C@H](O)C(C)(C)C5CC[C@]43C)C2C1` (stereo partly drawn) [euspeclibcmpd1345] stands 1.93 (inactive); under `CN(C)CCCOc1nn(Cc2ccccc2)c2ccccc12` [euspeclibcmpd892], -0.182 (inactive).
`CCOc1ccc(C(=O)c2ccc(OC)c(O)c2O)cc1` [euspeclibcmpd1975]: the “Srxn1-GFP intensity median modified Z-score” value is -0.333 (inactive).
